These results are taken from PubChem BioAssay AID720582 (The Scripps Research Institute Molecular Screening Center, 2013).

What is called inhibition is the drop in the measured response relative to a control, in per cent.

About 2,300 (0.62%) of roughly 370,000 compounds were called active. The sample holds actives, similar compounds and a random draw of the others, so the mix is not that of the screen.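 How the source made its calls: active means inhibition above a per-campaign cutoff equal to the mean of compounds falling between control-based bounds plus 3 SD (cut at about 20% in these data); inactive means the rest.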

Chain of Disintegrin and metalloproteinase domain-containing protein 10 (Homo sapiens) (O14672 214-748 limits assumed): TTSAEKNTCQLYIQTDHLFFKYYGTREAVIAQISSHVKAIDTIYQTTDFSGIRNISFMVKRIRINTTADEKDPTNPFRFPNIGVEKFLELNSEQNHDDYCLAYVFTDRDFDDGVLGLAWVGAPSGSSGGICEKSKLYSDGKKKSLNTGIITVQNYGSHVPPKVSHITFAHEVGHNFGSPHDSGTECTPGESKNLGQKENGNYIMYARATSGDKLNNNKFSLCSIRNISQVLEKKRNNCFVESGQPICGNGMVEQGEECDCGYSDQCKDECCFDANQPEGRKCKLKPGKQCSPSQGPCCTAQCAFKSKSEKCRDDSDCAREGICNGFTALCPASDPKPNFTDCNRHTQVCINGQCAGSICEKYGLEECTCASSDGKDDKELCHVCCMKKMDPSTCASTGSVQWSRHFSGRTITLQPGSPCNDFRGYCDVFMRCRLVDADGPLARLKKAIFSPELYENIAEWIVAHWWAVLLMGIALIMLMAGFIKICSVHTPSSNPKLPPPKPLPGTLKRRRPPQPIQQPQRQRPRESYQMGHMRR

The test has as its target Disintegrin and metalloproteinase domain-containing protein 10 (Homo sapiens) (UniProt O14672). Nature of the test: human ADAM10 inhibitors, primary screen, biochemical, QFRET, HTS (AID 720582).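 Further: 0% = DMSO wells while the 100% control is not disclosed.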 Particulars: recombinant ADAM10, EDANS/DABCYL FRET peptide cleavage, 3 h; at 7 µM; hits give high values.
Turning to `C[C@H]1[C@H](NC(=O)c2cccc(N(C)C)c2)CC[C@@]23CCCN2C(=O)CCC[C@@H]13`, the inhibition was -106% (inactive). Turning to `O=[N+]([O-])c1cccc(S(=O)(=O)N2CCCCCC2)c1`, the inhibition was -4.84% (inactive). For the compound `CCCC(O)(CCC)C(=O)NN(C(=O)CCl)c1cccc(C)c1`, the inhibition is -8.56% (inactive). With `O=C1CC(c2ccc3c(c2)OCO3)N=C2N(CC3CC3)C/C(=C/c3ccccc3)N12` (centres undefined), the inhibition is -2.63% (inactive). `Cc1cnc(C(=O)OCC(=O)NCCCc2ccccc2)cn1`: the inhibition was -1.14% (inactive). As to `C[C@@H]1CN([C@@H](C)CO)C(=O)c2cccc(NC(=O)Nc3cccc4ccccc34)c2O[C@H]1CN(C)S(=O)(=O)c1ccccc1F`, the inhibition is -24.8% (inactive). As to `COc1ccc(Cl)cc1NC(=O)c1cccc(N2C(=O)C3CC=CCC3C2=O)c1` (centres undefined), the inhibition is 3.57% (inactive). As for `Cc1[nH]nc(-c2ccc(OCc3cnn(-c4ccccc4)c3)cc2O)c1Oc1ccc(Cl)cc1`, the inhibition was -10.7% (inactive). For the compound `O=C(/C=C/c1ccc(F)cc1)NC(=S)NNC(=O)c1cccnc1`, the inhibition was 22.8% (active).

Take `Cn1c(Cc2cccs2)nnc1SCC(=O)Nc1ccccc1`: the inhibition was -5.09% (inactive). `CSc1ccc(C#N)cc1NC(=O)c1ccc(Cl)cc1`: the inhibition is 7.58% (inactive). As for `O=C(NCC1CC1)c1onc(CSc2ccccc2)c1C(=O)NCC1CC1`, the inhibition is 4.44% (inactive).

With `Cc1cc(C)cc(NC(=S)NCCc2c[nH]c3ccccc23)c1`, the inhibition is 28.5% (active).

For the compound `COc1ccc(NC(=O)COC(=O)CNC(=O)C2CCCCC2)cc1`, the inhibition is -0.81% (inactive).

For `CCC(CO)Nc1cccc2c1S(=O)(=O)N(Cc1cn(Cc3ccccc3C(F)(F)F)nn1)Cc1ccccc1O2` (centres undefined), the inhibition was -15.3% (inactive). In the case of `CCOC(=O)c1ccc(NC(=O)c2nc[nH]c2C(=O)N[C@@H](CCCCNC(=O)OC(C)(C)C)C(=O)OC(C)(C)C)cc1`, the inhibition was -1.17% (inactive).

As to `C[C@H](C(=O)N(C)c1ccccc1)[C@@H](O)c1ccc(Cl)cc1`, the inhibition was 2.56% (inactive). With `CCOc1cc(/C=N/NC(=O)c2cc(-c3ccccc3)nc3ccccc23)ccc1O`, the inhibition is 22.1% (active). With `Cc1[nH]c2ccccc2c1C(=O)COC(=O)c1c(-c2ccccc2)noc1C`, the inhibition was 24.7% (active).

For `O=C(NCc1cccs1)C1CCN(S(=O)(=O)c2ccccc2[N+](=O)[O-])CC1`, the inhibition was 7.43% (inactive). As to `C=CS(=O)(=O)N(Cc1nnn(Cc2ccccc2)c1Br)[C@H](C(=O)OC)C(C)C`, the inhibition was 5.21% (inactive).

On to `CCOC(=O)[C@]12CCCC=C1N(CCCOC)C(=O)[C@@H]2CC(=O)N1CCOCC1`, for which the inhibition is -0.44% (inactive). For `O=Cc1cn(CCOc2ccc(F)cc2)c2ccccc12`, the inhibition is 20.7% (active).

As for `CC(C)CNc1cccc2c1S(=O)(=O)N(Cc1cn(Cc3ccccc3C(F)(F)F)nn1)Cc1ccccc1O2`, the inhibition was -26.5% (inactive). Then `COc1ccc(/C=C/C(=O)OCC(=O)N2CCN(S(=O)(=O)c3ccc(C)cc3C)CC2)cc1OC`, with -21.9% (inactive). Consider `O=C1[C@H]2[C@@H](c3ccc(C(F)(F)F)cc3)N[C@]3(CCCN(Cc4ccc(Cl)cc4)C3=O)[C@H]2C(=O)N1Cc1ccccc1`, for which the inhibition was 17.5% (inactive). Then `COC(=O)CC1CCc2cc(C)cc(C(CC(C)C)NC(=O)[C@H](CC(C)C)NC(=O)OCc3ccccc3)c2O1` (some centres undefined), with -2.1% (inactive); and `C#CCN(C[C@@H]1[C@@H](OC(=O)NC2CC2)[C@@H](OC(=O)NC2CC2)Cn2c(=O)ccc(=O)n21)S(=O)(=O)c1ccc(C)cc1`, with -5.52% (inactive). Then `CCS(=O)(=O)Nc1ccc(C2=NN(S(=O)(=O)c3ccc(F)cc3)C(c3ccco3)C2)cc1` (centres undefined), with 4.53% (inactive); and `CCOC(=O)C1CCN(C(=O)C(C)(C)NC(=O)Nc2ccc(F)c(F)c2)CC1`, with 6.44% (inactive); and `C=CC[C@H](CC(=O)N(CCO)Cc1ccccc1)C(=O)N[C@@H](COC(=O)[C@@H](CC=C)Cc1ccc(F)cc1)Cc1ccccc1`, with 28% (active). Then `CCOC(=O)[C@@H]1[C@H]2COc3ccc(Br)cc3[C@H]2N2C(=O)N(c3ccc(C)cc3)C(=O)[C@@]12C`, with 1.71% (inactive); and `Cc1cccc(OCCNC(=S)NC(=O)c2cccnc2)c1`, with 2.33% (inactive); and `COc1ccccc1CC1(C)C(=O)Nc2ccc(OC(F)(F)F)cc21` (centres undefined), with 22.6% (active). On to `Cc1cccc(C(=O)N2CCc3c([nH]c4ccccc34)C2CC(C)C)n1` (centres undefined), for which the inhibition was -15.2% (inactive). As to `O=S(=O)(c1cccc(S(=O)(=O)N2CCC(n3nnc4ccccc43)CC2)c1)N1CCCCC1`, the inhibition was 20.5% (active). As to `O=C(NCCc1c[nH]c2ccccc12)OCc1cn(-c2c(F)cccc2F)nn1`, the inhibition is 2.44% (inactive). In the case of `Cc1ccc(NC(=S)NNC(=O)CSc2nnc(SCc3ccccc3Cl)s2)cc1`, the inhibition was 17.8% (inactive). Then `Cc1cc(C)nc(NC(=S)N2CCN(c3ccc(C(F)(F)F)cn3)CC2)c1`, with -0.75% (inactive); and `COC(=O)C[C@@H]1CC[C@@H]2[C@H](COc3ccc(NC(=O)c4cccc(F)c4)cc3C(=O)N2C)O1`, with 9.14% (inactive).

As for `CSc1ccc(C=Nn2c(-c3ccc(F)cc3)n[nH]c2=S)cc1`, the inhibition is -11.4% (inactive). For `Cc1ccc(N(NC(=O)C(C)(C)O)C(=O)c2ccccc2)cc1C`, the inhibition was 87.5% (active). The same measure for `c1ccc2c(CCN3CCNC[C@H]3Cc3cccc4ccccc34)cccc2c1`: 79% (active). For `C[C@@H]1COc2cccc(N3CCCC3)c2S(=O)(=O)N1C`, the inhibition was -13.8% (inactive). Turning to `C=CCn1c(SCC(N)=O)nnc1-c1ccccc1OC`, the inhibition is -8.66% (inactive).

Take `COc1ccc(-n2c(COc3ccc(C)cc3)nnc2SCC(=O)Nc2ccc(Oc3ccccc3)cc2)cc1`: the inhibition was -2.63% (inactive). On to `C=CCN(C)CC#Cc1ccccc1`, for which the inhibition was -2.28% (inactive). The same measure for `COc1cc(/C=C/c2ccc(/C=C/c3cc(OC)c(OC)c(OC)c3)cc2)cc(OC)c1OC`: -373% (inactive); for `CCOC(=O)[C@]12CCCC3=C1N(CCC3)C(=O)[C@@H](CC(=O)NCc1cccs1)C2`: -1.3% (inactive).
